# In PubChem BioAssay (NCI):
# The panel holds about 83,000 compounds, 20% with a hit somewhere; the sample as a whole holds those more often.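 Assay: single dose, 48 h. Readout: percent growth (0 = no net growth; negative = cell death). Active: <10.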 Activity calls are given as the source filed them.
# Tested on: ACHN renal
# Assay: NCI-60 one-dose screen, 48 h (100 = growth as untreated, 0 = no growth, -100 = all killed)
# Details: 10 µM unless noted
row,Compound,growth
1,COc1ccc(/C(C)=C(\c2ccc(Cl)cc2)c2ccc(OCCN3CCCC3)cc2)cc1F,50.9% (inactive)
2,Nc1c(-c2nc3ccccc3c(=O)[nH]2)nnn1-c1ccc(Cl)cc1,87% (inactive)
3,O=C(/C=C/C12c3ccccc3C(c3ccccc31)C1C(=O)NC(=O)C12)c1ccc(Cl)cc1 (centres undefined),-44.8% (active)
4,Clc1ccc(-c2cn(-c3ccccc3)c(-c3ccccc3)n2)cc1,94.6% (inactive)
5,COc1cc(C2C=C(c3cccc(NC(C)=O)c3)Nc3ncnn32)cc(OC)c1OC (centres undefined),52.8% (inactive)
6,C=C1C(=O)O[C@H]2[C@H]1CC/C(COC(=O)/C=C\C(=O)NCc1ccc(Cn3c(=O)sn(CCCC)c3=O)cc1)=C\CC[C@@]1(C)O[C@@H]21,-100% (active)
7,O=[N+]([O-])c1ccc2[nH]cc(-c3c4ccsc4cc4[nH]c5ccc([N+](=O)[O-])cc5c34)c2c1,24.5% (inactive)
8,Clc1ccc(-c2nc(NCCc3ccccc3)nc3c(NCCc4ccccc4)cnn23)cc1,98.7% (inactive)
9,O=C(C[C@@]1(O)C(=O)Nc2c(Cl)ccc(Cl)c21)c1ccc(C2CC2)cc1,39.6% (inactive)
10,CCC(O)(C(c1ccccc1)c1ccccn1)C(c1ccccc1)c1ccccn1 (centres undefined),95.2% (inactive)
11,NC(=Nc1ccc(N)cc1)C(N)=Nc1ccc(N)cc1,93.4% (inactive)
12,CCCCCCCCCCCCCCCCCC1=NCCN1C(=O)OCCO,38.4% (inactive)
13,NC(=S)c1csc(CCNC(=O)c2ccccc2)n1,105% (inactive)
14,O=C1CCC(N2C(=O)c3cccc(NCCCC4CCN(CCNC(=O)c5cc6c(o5)C(=O)c5ccccc5C6=O)CC4)c3C2=O)C(=O)N1 (centres undefined),-92.4% (active)
15,O=C(Oc1ccc[nH]c1=O)c1cc([N+](=O)[O-])cc([N+](=O)[O-])c1,107% (inactive)
16,COc1ccc(-c2cc(-c3ccc(Nc4nc(Nc5ccccc5)nc(Nc5ccc(Cl)cc5)n4)cc3)nc(N)n2)cc1,74.6% (inactive)
17,OCCCCc1nccc2c1[nH]c1ccccc12,98.7% (inactive)
18,CCOC(=O)c1sc(-c2ccc(OS(=O)(=O)c3ccc(C(C)(C)C)cc3)c(C=O)c2)nc1C,26.6% (inactive)
19,CCOC(=O)c1cnn2c(-c3ccc(Cl)cc3)nc(NCc3ccccc3)nc12,13.7% (inactive)
20,N#Cc1cnn2c(-c3ccc(Cl)cc3)nc(NCCc3ccccc3)nc12,94.2% (inactive)
21,Nc1ccc(-c2cc3c(Nc4ccc(OCc5cccc(F)c5)c(Cl)c4)ncnc3s2)cc1,29.6% (inactive)
22,O=[N+]([O-])c1ccc(-c2cc3c(Nc4ccc(Sc5nc6ccccc6s5)c(Cl)c4)ncnc3s2)cc1,34.4% (inactive)
23,NS(=O)(=O)c1cnccc1-n1ccc(=O)c(S(N)(=O)=O)c1,93.6% (inactive)
24,Oc1[nH]c2ccccc2c1/C=c1/cc2c(c(-c3ccc(F)cc3)n1)=Nc1ccccc1-2,-43.4% (active)
25,COc1cc(/C=C/C(=O)c2ccc(Nc3nc(Nc4ccccc4)nc(Nc4ccc(Cl)cc4)n3)cc2)cc(OC)c1OC,66.1% (inactive)
26,CCOC(=O)C1=C(C)NC(SCc2nnc(-c3ccc(Cl)cc3)o2)=NC1c1ccc(Cl)cc1Cl (centres undefined),57.7% (inactive)

# Tested on: CAKI-1 renal
# Assay: as above
# Details: 10 µM unless noted
row,Compound,growth
1,COc1cc(NC(=O)c2cc(O)c(CC=C(C)C)c(O)c2)cc2c1O[C@]1(C)CC[C@@H](O)C(C)(C)[C@H]1C2,19.6% (inactive)
2,Clc1ccc(/C=C/c2nc(Nc3ccc(Cl)cc3)c3ccccc3n2)cc1,90.1% (inactive)
3,CC1=NN(c2cccc(Cl)c2)C(=O)/C1=C\c1cn(CC(O)CN2CCCCC2)c2ccccc12 (centres undefined),24% (inactive)
4,Cc1nc(Nc2ccc(S(=O)(=O)Nc3cc(C)on3)cc2)c2ccccc2n1,90.7% (inactive)
5,CCOc1cc(C2C(Cl)C(=O)N2n2cnnc2)ccc1O (centres undefined),85.3% (inactive)
6,Nc1c(-c2nc3ccc(Br)cc3c(=O)[nH]2)nnn1-c1ccccc1,103% (inactive)
7,CSc1ccc(Cl)c(C(=O)Nc2sccc2C(N)=O)c1,112% (inactive)
8,COc1ccc(/C=C2\COc3ccc(O)cc3C2=O)cc1OC,62.3% (inactive)
9,CS(=O)(=O)c1ccc(N/N=C/c2c(-c3ccc(S(C)(=O)=O)cc3)[nH]c3ccc(F)cc23)cc1,57.5% (inactive)
10,Cc1nc(Nc2cccc(NC(=O)Nc3ccc(Cl)cc3)c2)c2ccccc2n1,80.4% (inactive)
11,C=C1c2c(C)nn(-c3ccc(O)cc3)c2N(C)C23C[C@@H]1C1(C)c4c(C)nn(-c5ccc(O)cc5)c4N(C)C(C)(C[C@H]12)C3 (some centres undefined),27.2% (inactive)
12,CN(C)CCC(O)(Cc1ccccc1)c1ccccc1 (centres undefined),83.6% (inactive)
13,CCCCN(Cc1ccc(C(=O)NO)cc1)C(=O)Nc1ccc(OCCCCCCCCCn2cc(CCCCC(=O)N[C@H](C(=O)N3C[C@H](O)C[C@H]3C(=O)NCc3ccc(-c4scnc4C)cc3)C(C)(C)C)nn2)cc1,61.7% (inactive)
